The source of these data is PubChem BioAssay (NCATS).

Each structure is given as a SMILES string. Records with an inconclusive call do not appear. A structure can be active in one record and inactive in another. Unmarked numbers belong to inactive results. Active and inactive are the calls of the source. Calls follow the shape of the dose curve; as a rule, active = well fitted curve in the direction sought with a large enough effect; inconclusive = small, poorly fitted or top-dose-only effect, or another doubt; inactive = no such curve, though single readings can be large; an effect the other way counts as inactive or inconclusive.

The nature of assay [1]: Drug repurposing screens with cells derived from glioblastoma tumor samples (AID 1345199). Also: nearly all actives have a fitted effect of over 40% in size. The note with it: GBM patient neurospheres viability, ATP luminescence, 48 h. In short, it runs like this: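 Four patient lines of CD133+ GBM neurospheres were screened at several concentrations; hits were retested in those lines plus three slower-growing GBM lines, using 48-hour treatment and ATP-based viability.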

Another assay has as its system C33A. The assay is described as follows: Primary qHTS to identify gynecologic anti-cancer compounds using libraries of approved drugs and bioactive compounds (AID 1345084). Also: nearly all actives have a fitted effect of over 55% in size. The following applies: Gynecologic cancer cell panel viability, ATPlite luminescence, 48 h; series mostly up to 57.5 µM. In short, it runs like this:
(§1)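 Cell viability after 48 h drug treatment, ATPlite luminescence readout; five doses.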
Background: In qHTS, concentration-response curves come from the screen itself.

The subject of the next assay is CAOV3. The description is as above. The note with it: Gynecologic cancer cell panel viability, ATPlite luminescence, 48 h; series mostly up to 57.5 µM. A digest of the protocol:
as §1

For the next assay, the system named is CASKI. The assay is described as above. The following applies: Gynecologic cancer cell panel viability, ATPlite luminescence, 48 h; series mostly up to 57.5 µM. A digest of the protocol:
as §1
(ATP-based viability assays read luminescence as a measure of living cells.)

For a further assay, the system named is Es-2. The description is as above. The following applies: Gynecologic cancer cell panel viability, ATPlite luminescence, 48 h; series mostly up to 57.5 µM. A digest of the protocol: as §1
In the next assay the test system is HeLa. Described as above. The note with it: Gynecologic cancer cell panel viability, ATPlite luminescence, 48 h; series mostly up to 57.5 µM. A digest of the protocol:
as §1

Another assay relates to Hek293T. The assay is described as above. The note with it: Gynecologic cancer cell panel viability, ATPlite luminescence, 48 h, control line for the selectivity index; series mostly up to 57.5 µM. In short, it runs like this: as §1
The subject of a further assay is JEG-3. The description is as above. The following applies: Gynecologic cancer cell panel viability, ATPlite luminescence, 48 h; series mostly up to 57.5 µM. In short, it runs like this:
as §1

The test system of the next assay is OV90. Described as above. The following applies: Gynecologic cancer cell panel viability, ATPlite luminescence, 48 h; series mostly up to 57.5 µM. A digest of the protocol:
as §1

For the next assay, the system named is PA-1. The description is as above. The following applies: Gynecologic cancer cell panel viability, ATPlite luminescence, 48 h; series mostly up to 57.5 µM. A digest of the protocol: as §1
Another assay deals with SKOV3. The assay is described as above. The following applies: Gynecologic cancer cell panel viability, ATPlite luminescence, 48 h; series mostly up to 57.5 µM. A digest of the protocol:
as §1

The test system of the next assay is Tov-21-G. The description is as above. The note with it: Gynecologic cancer cell panel viability, ATPlite luminescence, 48 h; series mostly up to 57.5 µM. A digest of the protocol:
as §1

In the next assay the test system is Tov112D. The description is as above. The following applies: Gynecologic cancer cell panel viability, ATPlite luminescence, 48 h; series mostly up to 57.5 µM. In short, it runs like this: as §1
The test system of another assay is MCC-13. The assay is described as follows: qHTS assay to identify novel small-molecules to repurpose for Merkel cell carcinoma treatment (AID 1296009). Also: nearly all actives have a fitted effect of over 60% in size. The note with it: MCC and control cell lines, CellTiter-Glo viability, 72 h; series mostly up to 46 µM. In short, it runs like this: (§2)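 Cells exposed to NPC (8-point) and MIPE (11-point) compound dilutions for 72 hr at 37 degree celsius; viability read by CellTiter-Glo luminescence, normalized to no-cell and DMSO in-plate controls.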

In another assay the test system is MKL-1. The description is as above. The note with it: MCC and control cell lines, CellTiter-Glo viability, 72 h; series mostly up to 46 µM. A digest of the protocol: as §2
A further assay deals with MKL-2. The description is as above. The following applies: MCC and control cell lines, CellTiter-Glo viability, 72 h; series mostly up to 46 µM. In short, it runs like this:
as §2

The next assay has as its system WaGa. The assay is described as above. The note with it: MCC and control cell lines, CellTiter-Glo viability, 72 h; series mostly up to 46 µM. A digest of the protocol:
as §2

The next assay relates to MCC-26. The description is as above. The note with it: MCC and control cell lines, CellTiter-Glo viability, 72 h; series mostly up to 46 µM. A digest of the protocol:
as §2

A further assay has as its system NIH3T3. The assay is described as above. The following applies: MCC and control cell lines, CellTiter-Glo viability, 72 h; at 44.8 µM (top of the series) unless noted. A digest of the protocol: as §2
The test system of a further assay is UISO. The description is as above. The following applies: MCC and control cell lines, CellTiter-Glo viability, 72 h; series mostly up to 46 µM. A digest of the protocol:
as §2

Setting [2] is: at 91.6 µM (top of the series), tumour line B.
Setting [3] is: at 45.9 µM (top of the series), tumour line B.
The mark [4] stands for this setting: at 45.9 µM (top of the series), tumour line D.
[5] abbreviates: at 46 µM (top of the series), tumour line A.
% is scaled to controls: 0 for no effect and ±100 for the full control effect; potency is read from the fitted curve at half-maximal effect.

`CN[C@@H](C)Cc1ccccc1`: the activity, negative = cell killing is -24.4% in [1] (at 91.6 µM (top of the series), tumour line A); -1.76% in assay [1] (setting [2]); 4.77% in assay [1] (at 91.6 µM (top of the series), tumour line D).

Turning to `C[C@]12CC[C@H]3[C@@H](CC[C@@]45O[C@H]4C(O)=C(C#N)C[C@]35C)[C@H]1CC[C@H]2O`, the Potency entry with C33A, with Es-2, in the assay with HeLa, in the assay with OV90, with PA-1 and with Tov-21-G was “inactive” throughout. Besides, the Potency entry in the assay on Tov112D is “inactive”. For the same compound, the compound was called inactive with CAOV3, with CASKI, in the assay with Hek293T, with JEG-3 and with SKOV3.

Consider `C[C@](O)(CS(=O)(=O)c1ccc(F)cc1)C(=O)Nc1ccc(C#N)c(C(F)(F)F)c1`, for which, in the assay on MCC-13, the result was inactive. The Potency result in the assay with MKL-1 is “inactive”. For the same compound, the values for the Potency (in the assay with MKL-2; with WaGa; in [1] (tumour line A)) were 23.5 µM (active), 13.2 µM (active) and 12.6 µM (active), respectively. The activity, negative = cell killing in assay [1] (setting [3]) is -21.4%.

For the compound `Clc1ccc2c(c1)C(c1ccccc1)=NCc1nncn1-2`, the activity, negative = cell killing is -7.06% in [1] (setting [3]) and 3.75% in assay [1] (setting [4]).

With `COC(=O)C(c1ccccc1)C1CCCCN1` (centres undefined), the activity, negative = cell killing in assay [1] (setting [3]) was -10.4%; in assay [1] (setting [4]), 3.11%; in [1] (setting [5]), -16.7%.

As for `C[C@]12CC[C@H]3[C@@H](CCC4=CC(=O)CC[C@@H]43)[C@@H]1CC[C@@H]2OC(=O)CCc1ccco1`, the result with MCC-13, in the assay with CAOV3, in the assay on CASKI, in the assay with Hek293T, in the assay with JEG-3 and with SKOV3 was inactive. In addition, the Potency entry in the assay with MCC-26, with WaGa, with C33A, with Es-2, in the assay with OV90 and in the assay with Tov-21-G was “inactive” each time. In addition, the Potency result with Tov112D is “inactive”. The Potency with HeLa is 3.16 µM (active); in the assay with PA-1, 25.1 µM (active).

As for `O=C(CCCN1CCC2(CC1)C(=O)NCN2c1ccccc1)c1ccc(F)cc1`, the compound was classed as inactive with MCC-13, in the assay on NIH3T3, in the assay on CAOV3, in the assay with CASKI, in the assay on Hek293T and in the assay with JEG-3. The result in the assay with SKOV3 was inactive. The Potency result with MKL-1, in the assay on MKL-2, in the assay with UISO, in the assay with WaGa, in the assay on C33A and in the assay on Es-2 was “inactive” in each case. In addition, the Potency entry in the assay with HeLa, with PA-1, in the assay with Tov-21-G and with Tov112D was “inactive” each time. Moreover, the Potency in [1] (tumour line A) is 2.24 µM (active); in [1] (tumour line D) it was 12.6 µM (active).

On to `CCCC(C)(COC(N)=O)COC(N)=O`, for which the figures for the activity, negative = cell killing in assay [1] (setting [3]), in assay [1] (setting [4]) and in assay [1] (setting [5]) were 0.449%, -14.8% and -19.1%, respectively.

Turning to `CN1CC[C@]23c4c5ccc(O)c4O[C@H]2[C@@H](O)C=C[C@H]3[C@H]1C5`, the compound was called inactive in the assay with MCC-13, in the assay on CAOV3, in the assay with CASKI, in the assay on Hek293T, with JEG-3 and in the assay with SKOV3. Moreover, the Potency entry in the assay with MCC-26, in the assay on C33A, in the assay with Es-2, in the assay with HeLa, in the assay on OV90 and with PA-1 was “inactive” throughout. Moreover, the Potency result in the assay on Tov-21-G and in the assay with Tov112D was “inactive” each time. Further, in [1] (tumour line A), the Potency was 20 µM (active).

For `COc1cccc2c1C(=O)c1c(O)c3c(c(O)c1C2=O)C[C@@](O)(C(=O)CO)CC3OC1CC(N2CCOC(OC)C2)C(O)C(C)O1` (some centres undefined), the Potency in the assay on MCC-26 was 0.0473 µM (active); in the assay with UISO, 0.0188 µM (active); in the assay on WaGa, 0.0237 µM (active); with C33A it was 0.282 µM (active); in the assay with HeLa, 0.224 µM (active); in the assay on OV90, 0.447 µM (active). The Potency in the assay on Tov-21-G and with Tov112D was 0.1 µM (active) in each case.

On to `CC(C)(C)c1ccc(O)cc1`, for which the Potency result in the assay with C33A, with Es-2, with HeLa, in the assay with OV90, in the assay with PA-1 and with Tov-21-G was “inactive” throughout. The Potency result in the assay on Tov112D is “inactive”. The result with CAOV3, in the assay on CASKI, with Hek293T and in the assay on JEG-3 was inactive. Further, the activity, negative = cell killing in assay [1] (setting [3]) is -7.29%; in assay [1] (setting [4]), 7.61%; in assay [1] (setting [5]), -21%.

For `O=C(N/N=C/c1ccc([N+](=O)[O-])o1)c1cc([N+](=O)[O-])cc([N+](=O)[O-])c1O`, the compound was classed as inactive in the assay on MCC-13, in the assay on CAOV3, with CASKI, with Hek293T, in the assay on JEG-3 and with SKOV3. In addition, the Potency result with MCC-26, with MKL-1, with UISO, with C33A, in the assay with Es-2 and in the assay with HeLa was “inactive” each time. For the same compound, the Potency result with OV90, in the assay with PA-1, in the assay with Tov-21-G and in the assay on Tov112D was “inactive” throughout. Besides, the activity, negative = cell killing in [1] (setting [3]) was -13.9%; in assay [1] (setting [4]), -24.1%.

In the case of `COc1cccc(C(=O)CCN[C@@H](C)[C@H](O)c2ccccc2)c1`, the compound was called inactive in the assay on MCC-13, in the assay with CAOV3, with CASKI, in the assay on Hek293T, in the assay with JEG-3 and in the assay with SKOV3. The Potency result with MCC-26, in the assay on C33A, with Es-2, in the assay with HeLa, in the assay with PA-1 and with Tov-21-G was “inactive” each time. In addition, in the assay on Tov112D, the Potency entry is “inactive”. Moreover, the Potency with MKL-2 was 15 µM (active); in assay [1] (tumour line A), 28.2 µM (active); in [1] (tumour line B), 22.4 µM (active); in assay [1] (tumour line D), 22.4 µM (active).

Consider `CN1C(=O)C(O)N=C(c2ccccc2)c2cc(Cl)ccc21` (centres undefined), for which the activity, negative = cell killing in assay [1] (setting [3]) is 2.89%; in assay [1] (setting [4]), -6.26%; in assay [1] (setting [5]), -24.3%.

As for `CCN(CC)C(=O)[C@@H]1C=C2c3cccc4[nH]cc(c34)C[C@H]2N(C)C1`, the result in the assay on MCC-13, in the assay on CAOV3, in the assay on CASKI, with Hek293T and in the assay on JEG-3 was inactive. The Potency result with MCC-26, with C33A, with Es-2, with HeLa, in the assay on Tov-21-G and in the assay on Tov112D was “inactive” throughout. Also, the activity, negative = cell killing in [1] (setting [3]) was -17.8%; in assay [1] (at 194 µM (top of the series), tumour line B), -16.6%.

Regarding `C[C@]12CCC(=O)C=C1CC[C@@H]1[C@H]3CC[C@](C)(O)[C@@]3(C)CC[C@@H]12`, the result in the assay with MCC-13, in the assay with CAOV3 and in the assay with JEG-3 was inactive. Moreover, the Potency result in the assay with MCC-26, in the assay on C33A, in the assay with Es-2 and with Tov-21-G was “inactive” in each case. Further, the Potency is 31.6 µM (active) in the assay with HeLa and 39.8 µM (active) in [1] (tumour line A). The activity, negative = cell killing in [1] (setting [2]) is -15.6%.

Turning to `O=C1Nc2ccc(Cl)cc2C(c2ccccc2Cl)=NC1O` (centres undefined), the activity, negative = cell killing was 0.661% in assay [1] (setting [3]), -9.55% in assay [1] (setting [4]) and -25.3% in [1] (setting [5]).
